Results from PubChem BioAssay AID588814 (The Scripps Research Institute Molecular Screening Center, 2011).
About 1,200 (0.33%) of roughly 360,000 compounds were called active.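 How the source made its calls: active means activation above the run's mean compound activation plus 3 SD (cut at about 16% in these data); inactive means the rest.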 This excerpt belongs to a sample that is enriched for actives.

target: Muscarinic acetylcholine receptor M1 (Homo sapiens) (UniProt P11229); assay: CHRM1 activation via calcium signal – Fluo-8 calcium fluorescence, CHO-K1 cells, HTS, primary screen (AID 588814); settings: CHO-K1 hM1, Fluo-8 calcium fluorescence, agonist mode; at 3 µM; active compounds read high; 0% DMSO, 100% acetylcholine EC100;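 further: peak over basal fluorescence ratio within a 140 s kinetic read after compound addition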
Sequence (P11229 whole entry, looked up): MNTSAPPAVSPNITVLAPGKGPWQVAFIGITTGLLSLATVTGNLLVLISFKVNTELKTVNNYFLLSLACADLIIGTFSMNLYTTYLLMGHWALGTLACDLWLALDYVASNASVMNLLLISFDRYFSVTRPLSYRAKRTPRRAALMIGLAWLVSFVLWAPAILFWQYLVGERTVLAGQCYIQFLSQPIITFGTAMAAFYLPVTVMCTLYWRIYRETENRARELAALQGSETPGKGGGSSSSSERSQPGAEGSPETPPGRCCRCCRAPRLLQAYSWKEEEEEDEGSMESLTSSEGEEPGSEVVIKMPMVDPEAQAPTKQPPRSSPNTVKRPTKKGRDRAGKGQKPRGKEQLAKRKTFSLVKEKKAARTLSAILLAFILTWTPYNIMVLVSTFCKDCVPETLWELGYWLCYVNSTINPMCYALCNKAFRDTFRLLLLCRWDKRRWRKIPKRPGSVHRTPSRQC

Row | Compound | activation
1 | CCOc1ccc(S(=O)(=O)N2CCC(C(=O)NCC(=O)Nc3cccc(Cl)c3C)CC2)cc1 | -2.79% (inactive)
2 | CCOc1ccc(C(=O)NC(C(=O)NCc2ccccn2)C(C)C)cc1 (stereo unspecified) | -5.01% (inactive)
3 | Cc1cc(=O)oc2c3c(cc(OCC(=O)NCC(O)c4ccccc4)c12)OC(C)(C)CC3 (stereo unspecified) | 0.12% (inactive)
4 | CCn1c(COc2c(C)cccc2C)nnc1SCc1nc2ccccc2c(=O)[nH]1 | -4.55% (inactive)
5 | CC(Oc1ccccc1)C(=O)Nc1oc(-c2ccco2)c(-c2ccco2)c1C#N (stereo unspecified) | -4.2% (inactive)
6 | Cc1cc(O)ccc1-c1cc(C(=O)NCc2cc(C(F)(F)F)cc(C(F)(F)F)c2)[nH]n1 | 16.9% (active)
7 | COc1ccccc1S(=O)(=O)c1c(C)cc(C)[nH]c1=O | -1.5% (inactive)
8 | N#C/C(=C\c1ccc(N2CCOCC2)o1)C(=O)N1CCOCC1 | 2.53% (inactive)
9 | Cc1sc(NC(=O)C2=COCCO2)c(C#N)c1C | -6.11% (inactive)
10 | NC(=O)C1CCN(C(=O)c2cn(-c3ccccc3)nc2-c2cccnc2)CC1 | -0.33% (inactive)
11 | CCOC(=O)N1CCN(C(=O)c2nn(-c3ccc(C)cc3)c(=O)c3c2c2ccccc2n3C)CC1 | -4.51% (inactive)
12 | CCC(C(=O)Nc1ccc(C(C)C)cc1)c1ccccc1 (stereo unspecified) | 29.4% (active)
13 | O=C1CCN(CCCc2ccccc2)CCN1CCO | -5.68% (inactive)
14 | Nc1nc(SCC(=O)NNc2c(Cl)cc(Cl)cc2Cl)n[nH]1 | -4.83% (inactive)
15 | CC(=O)Nc1cccc(C(=O)OCC(=O)c2ccc3c(c2)OCO3)c1 | 6.09% (inactive)
16 | O=C(CN(Cc1ccccc1)C(=O)CCC(=O)Nc1ccccn1)NCCc1ccccc1 | -5.06% (inactive)
17 | CCOCc1nnc(NC(=O)CCC2CCCCC2)s1 | -1.9% (inactive)
18 | CC(C)(C)OC(=O)N/N=C/c1cn(-c2ccccc2)nc1-c1cccnc1 | 24% (active)
19 | COc1ccc(C(=O)/C=C/Nc2ccccn2)cc1 | 55% (active)
20 | O=C1C(=O)N(c2ccccc2)c2ccccc21 | 13.1% (inactive)
21 | Fc1ccccc1COc1ccccc1CNCc1ccncc1 | -7.35% (inactive)

Row | Compound | activation
22 | O=C1c2ccccc2NC(c2ccccn2)N1NS(=O)(=O)c1ccccc1 (stereo unspecified) | 0.48% (inactive)
23 | CCS(=O)(=O)n1nc(-c2ccccc2)nc1SCc1ccccc1 | -2.07% (inactive)
24 | O=C(c1ccc(CS(=O)(=O)c2ccccc2)o1)N1CCN(c2ccccc2)CC1 | -1.41% (inactive)
25 | CCOc1ccc(NS(=O)(=O)c2ccc(C(=O)NCC(c3ccccc3OC)N3CCCC3)cc2)cc1 (stereo unspecified) | 22.7% (active)
26 | CCCN(C(=O)c1nc2nccc(C)n2n1)c1c(N)n(Cc2ccccc2)c(=O)[nH]c1=O | -3.03% (inactive)
27 | O=C(Cn1cnc2ccccc2c1=O)NCC1COc2ccccc2O1 (stereo unspecified) | -0.06% (inactive)
28 | C=CCn1c(SCc2c(C(=O)OC)sc(N)c2C(=O)OC)nnc1-c1ccc(Cl)cc1 | 0% (inactive)
29 | CCOC(=O)N(Cc1ccccc1)C1CC1 | -2.66% (inactive)
30 | CCCCNC(=O)CCn1c(=O)c2ccccc2n(Cc2cc(C)ccc2C)c1=O | -4.41% (inactive)
31 | CN(CCO)C(=O)c1nc[nH]c1C(=O)N(C)Cc1ccccc1 | -4.9% (inactive)
32 | Nc1cc(=O)n(Cc2ccccc2)c(=O)n1Cc1ccccc1 | -2.41% (inactive)
33 | COc1ccc(CNC(=O)c2nnn(CC(=O)Nc3cc(C)cc(C)c3)c2N)cc1 | -1.24% (inactive)
34 | CCN(CC)c1ccc(C2C3CCCCC3(O)CCN2CC(=O)Nc2ccccc2)cc1 (stereo unspecified) | -4.34% (inactive)
35 | COc1cccc(CNC(=O)c2nnn(CC(=O)Nc3cc(Cl)ccc3C)c2N)c1 | 2.49% (inactive)
36 | CCCNC(=O)C1CC(=O)N(c2ccc(OCc3ccccc3)cc2)C1 (stereo unspecified) | 1.07% (inactive)
37 | CCCc1ccc(OCC(=O)NNC(=S)NC(=O)c2ccco2)cc1 | 4.47% (inactive)
38 | COC(=O)c1ccc(CN2CCCC(C(=O)Nc3cccc(-n4cnnn4)c3)C2)cc1 (stereo unspecified) | 37.4% (active)
39 | O=C(/C=C(O)/C=C/c1ccc(O)cc1)/C=C/c1ccc(O)cc1 | 30% (active)
40 | COc1ccc(CCNC2=C(Cl)C(=O)N(Cc3ccccc3)C2=O)cc1OC | -3.94% (inactive)
41 | Cc1ccc(S(=O)(=O)NCc2nc3ccccc3c(=O)n2N)cc1 | -0.65% (inactive)
42 | COc1ccc(C(CCNCc2ccccc2F)c2ccc(F)cc2)cc1 (stereo unspecified) | -4.82% (inactive)

Row | Compound | activation
43 | Nc1ccc2nc3c(=O)[nH]c(=S)[nH]c3nc2c1 | 18.4% (active)
44 | COCCNc1ncnc2c1nc1n2CCCC1 | -3.29% (inactive)
45 | Cc1[nH]c2ccccc2c1C(=O)COC(=O)c1c(-c2ccccc2)noc1C | -5.12% (inactive)
46 | CCOc1ccc(S(=O)(=O)Nc2ccc(C(=O)NCCCN3CCCC3=O)cc2)cc1 | -1.87% (inactive)
47 | Nc1c(C(=O)Nc2ccc3c(c2)OCCO3)nnn1Cc1ccccc1 | 1.21% (inactive)
48 | CCOC(=O)C1CCCN(Cc2nc(N)nc(Nc3ccc(C)cc3)n2)C1 (stereo unspecified) | 28.3% (active)
49 | CCOC(=O)C1CCCN(CCSc2ccc(C)cc2)C1 (stereo unspecified) | -6.73% (inactive)
50 | COCCCNC(=O)C1CC(=O)N(c2ccc(C)cc2)C1 (stereo unspecified) | -2.9% (inactive)
51 | Cc1ccc(C2(C)NC(=O)N(CC(=O)Nc3ccccc3C(=O)N3CCCCC3)C2=O)cc1 (stereo unspecified) | 0.58% (inactive)
52 | COc1ccc(CCC(=O)OCC(=O)Nc2ccc(C)c(S(=O)(=O)N(C)C)c2)cc1 | -1.39% (inactive)
53 | Cc1ccc(Cn2c(C)c(C(=O)NCc3ccccc3C(F)(F)F)sc2=O)cc1 | -6.02% (inactive)
54 | O=C(NC1CCCCC1)N1CCc2[nH]c3ccccc3c2C1 | 18.1% (active)
55 | O=C1Nc2ccc([N+](=O)[O-])cc2C1=Nc1cccc(CO)c1 | 0.24% (inactive)
56 | Cc1ccc(C2(C)NC(=O)N(CC(=O)N3CC(=O)Nc4ccccc43)C2=O)cc1 (stereo unspecified) | -1.27% (inactive)
57 | Cc1cccc(NC(=S)NCCc2ccc(Cl)cc2)c1C | -5.48% (inactive)
58 | Nc1c(C(=O)c2cccs2)sc2nsc(SCCN3CCCCC3)c12 | 40.6% (active)
59 | Cc1cc(Br)cn2c(Cc3ccsc3)c(-c3ccc(C#N)cc3)nc12 | -1.39% (inactive)
60 | O=C(Nc1cccc2c1CCCC2)C1CCN(C(=O)NC2CCCCC2)CC1 | -2.08% (inactive)
61 | O=C(NCCc1c[nH]c2ccccc12)C1CCN(Cc2ccc(Br)cc2)CC1 | -4.6% (inactive)
